Records with an inconclusive call do not appear. Unmarked numbers belong to inactive results. The call rests on the fitted dose curve; in most records, active means well fitted activation curve with a large enough effect; inconclusive means small, poorly fitted or top-dose-only effect; inactive means no such curve, though single readings can be large or run the other way.
Target: Cellular tumor antigen p53 (Homo sapiens) (UniProt P04637)
Experiment: Primary qHTS for small molecule compounds that upregulate eGFP-tagged delta133p53alpha (in N-terminal) cells. (AID 2060322);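 further: series mostly up to about 56 µM; 0% = DMSO vehicle and 100% = reference activator; nearly all actives have a fitted effect of over 75% in size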
Conditions: NCI-H358 eGFP-delta133p53alpha fluorescence, 24 h; activation: stronger effect = higher value
Method in brief: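 NCI-H358 cells pre-induced 24 h with 10 ng/ml doxycycline to express N-terminal eGFP-delta133p53alpha, then dosed 24 h at 37C without doxycycline; fixed, Hoechst-stained, GFP intensity by laser scanning cytometry, normalized to DMSO (0%) and 57.5 uM 5-azacytidine (100%).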

Chain of Cellular tumor antigen p53 (Homo sapiens) (P04637 whole entry, looked up): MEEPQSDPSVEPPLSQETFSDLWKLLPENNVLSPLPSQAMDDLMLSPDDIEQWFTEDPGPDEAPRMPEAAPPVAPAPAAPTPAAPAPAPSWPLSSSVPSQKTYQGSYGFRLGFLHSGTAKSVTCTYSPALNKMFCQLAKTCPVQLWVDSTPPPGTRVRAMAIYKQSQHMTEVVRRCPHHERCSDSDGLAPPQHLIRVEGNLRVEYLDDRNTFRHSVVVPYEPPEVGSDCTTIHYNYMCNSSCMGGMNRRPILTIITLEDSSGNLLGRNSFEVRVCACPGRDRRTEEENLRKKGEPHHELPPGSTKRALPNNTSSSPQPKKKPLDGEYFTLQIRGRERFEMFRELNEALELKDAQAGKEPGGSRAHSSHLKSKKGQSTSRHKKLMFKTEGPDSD

| Structure (SMILES) | activation |
| --- | --- |
| O=C1C(CCC(O)c2ccc(F)cc2)C(c2ccc(O)cc2)N1c1ccc(F)cc1 (centres undefined) | -15.6% |
| COCCc1ccc(OCC2CO2)cc1 (centres undefined) | 7.53% |
| CC(C)=CCC/C(C)=C/CO | -11.9% |
| COc1cc(C)c(C=CC(C)=CC=CC(C)=CC(=O)O)c(C)c1C | 21.4% |

— PubChem BioAssay (NCATS)
